PubChem BioAssay AID1159580 (chemical genetic matrix, 2015)
The whole screen tested about 5,500 compounds, of which about 2,000 (36%) were called active. Inconclusive results (about 18%) are left out. No stated cut-off is given here; in the data, active means normalized growth mostly below about 0.91 (no sharp cut-off); inconclusive means no clear call, values can overlap the other calls; inactive means mostly above about 0.92. This is one part of the list.

Assay: chemical genetic growth profiling, strain panel (AID 1159580);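 further: tested at 20 µM; growth read once vehicle control cultures reached saturation at 30 °C; 1 = growth at the plate median or of vehicle wells; lower values mean less growth of the strain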
Settings: S. cerevisiae deletion strains, growth OD

Measured: normalized growth

CO[C@H]1/C=C/O[C@@]2(C)Oc3c(C)c(O)c4c(O)c(c5c(nc6cc(C)ccn65)c4c3C2=O)NC(=O)/C(C)=C\C=C\[C@H](C)[C@H](O)[C@@H](C)C(O)[C@@H](C)[C@H](OC(C)=O)[C@@H]1C (stereo not given in full)
inactive: locus YAL021C, strain ccr4, active compounds read low 1.04 | locus YAL026C, strain drs2, active compounds read low 1.04 | locus YAL030W, strain snc1, active compounds read low 1.04 | locus YBL061C, strain skt5, active compounds read low 1.04 | locus YBR009C, strain hhf1, active compounds read low 1.01 | locus YBR023C, strain chs3, active compounds read low 1.05 | locus YBR171W, strain sec66, active compounds read low 1.06 | locus YBR231C, strain swc5, active compounds read low 1.05 | locus YBR279W, strain paf1, active compounds read low 1.03 | locus YCL011C, strain gbp2, active compounds read low 1.05 | locus YCL016C, strain dcc1, active compounds read low 1.03 | locus YCL061C, strain MRC1, active compounds read low 1.04 | locus YCL069W, strain vba3, active compounds read low 1.05 | locus YCR088W, strain abp1, active compounds read low 1.04 | locus YDL005C, strain med2, active compounds read low 1.06 | locus YDL040C, strain nat1, active compounds read low 1.03 | locus YDR001C, strain nth1, active compounds read low 1.04 | locus YDR069C, strain doa4, active compounds read low 1.04 | locus YDR137W, strain rgp1, active compounds read low 0.988 | locus YDR159W, strain sac3, active compounds read low 1.05 | locus YDR195W, strain ref2 1.05 | locus YDR297W, strain sur2, active compounds read low 1.04 | locus YDR334W, strain swr1, active compounds read low 1.03 | locus YDR335W, strain msn5, active compounds read low 1.04 | locus YDR392W, strain spt3, active compounds read low 0.961 | locus YEL003W, strain gim4, active compounds read low 1.04 | locus YEL037C, strain rad23, active compounds read low 1.04 | locus YEL061C, strain CIN8 (second series), active compounds read low 1.04 | locus YER015W, strain faa2, active compounds read low 1.04 | locus YER016W, strain bim1, active compounds read low 1.03 | locus YER111C, strain swi4, active compounds read low 1.05 | locus YER155C, strain BEM2 (second series), active compounds read low 1.02 | locus YFR010W, strain ubp6, active compounds read low 1.04 | locus YGL167C, strain pmr1, active compounds read low 1.04 | locus YGL173C, strain kem1, active compounds read low 1.04 | locus YGL227W, strain vid30, active compounds read low 1.05 | locus YGL240W, strain doc1, active compounds read low 1.03 | locus YGL253W, strain hxk2, active compounds read low 1.06 | locus YHR013C, strain ard1, active compounds read low 1.08 | locus YHR027C, strain rpn1, active compounds read low 1.04 | locus YHR030C, strain SLT2, active compounds read low 1.03 | locus YHR079C, strain IRE1, active compounds read low 1.03 | locus YHR142W, strain chs7, active compounds read low 1.07 | locus YJL092W, strain hpr5, active compounds read low 1.04 | locus YJL095W, strain BCK1 (second series), active compounds read low 1.03 | locus YJL095W, strain BCK1, active compounds read low 0.988 | locus YJL115W, strain asf1, active compounds read low 1.04 | locus YJL129C, strain trk1, active compounds read low 1.06 | locus YJL154C, strain vps35, active compounds read low 1.04 | locus YJL164C, strain tpk1, active compounds read low 1.04 | locus YJL166W, strain qcr8, active compounds read low 1.05 | locus YJL187C, strain SWE1, active compounds read low 1.06 | locus YJR066W, strain TOR1, active compounds read low 0.982 | locus YKL160W, strain elf1, active compounds read low 1.05 | locus YKR026C, strain gcn3, active compounds read low 1.05 | locus YKR091W, strain srl3, active compounds read low 1.04 | locus YLL001W, strain dnm1, active compounds read low 1.08 | locus YLL026W, active compounds read low 1.04 | locus YLL041C, strain sdh2, active compounds read low 1.04 | locus YLR027C, strain aat2, active compounds read low 1.03 | locus YLR113W, strain HOG1, active compounds read low 1.01 | locus YLR221C, strain rsa3, active compounds read low 1.06 | locus YLR258W, strain gsy2, active compounds read low 1.04 | locus YLR262C, strain YPT6 (second series), active compounds read low 1.09 | locus YLR320W, strain mms22, active compounds read low 1.04 | locus YLR342W, strain FKS1, active compounds read low 1.04 | locus YLR357W, strain rsc2, active compounds read low 1.07 | locus YLR370C, strain arc18, active compounds read low 1.04 | locus YLR384C, strain iki3, active compounds read low 1.04 | locus YML120C, strain ndi1, active compounds read low 1.02 | locus YMR058W, strain fet3, active compounds read low 1.03 | locus YMR125W, strain sto1, active compounds read low 1.05 | locus YMR129W, active compounds read low 1.03 | locus YMR205C, strain PFK2, active compounds read low 1.05 | locus YMR231W, strain pep5, active compounds read low 1.04 | locus YNL071W, strain lat1, active compounds read low 1.05 | locus YNL183C, strain NPR1, active compounds read low 0.988 | locus YNL209W, strain ssb2, active compounds read low 1.03 | locus YNL248C, strain rpa49, active compounds read low 1.06 | locus YNL322C, strain KRE1 (second series), active compounds read low 1.05 | locus YNR049C, strain mso1, active compounds read low 1.03 | locus YOR001W, strain rrp6, active compounds read low 1.01 | locus YOR070C, strain gyp1, active compounds read low 1.04 | locus YOR080W, strain dia2, active compounds read low 1.04 | locus YOR083W, strain WHI5, active compounds read low 1.04 | locus YOR106W, strain vam3, active compounds read low 1.1 | locus YOR231W, strain MKK1, active compounds read low 0.989 | locus YOR265W, strain rbl2, active compounds read low 1.03 | locus YOR270C, strain vph1, active compounds read low 1.1 | locus YOR290C, strain snf2, active compounds read low 1.04 | locus YPL051W, strain arl3, active compounds read low 1.02 | locus YPL078C, strain atp4, active compounds read low 1.05 | locus YPL106C, strain sse1, active compounds read low 1.03 | locus YPL240C, strain hsp82, active compounds read low 1.04 | locus YPL256C, strain CLN2, active compounds read low 1.06
